Data published in the supplement of paper PMC13380429.

Experiments:
[1] = tested on: Vero E6 infected with SARS-CoV-2; experiment: morphology score (similarity to uninfected cells); higher = more like uninfected cells; conditions: 24 h
[2] = tested on: Vero E6 infected with SARS-CoV-2; experiment: SARS-CoV-2 infection rate relative to infected DMSO; higher = more infection, active = 60 or less; conditions: 24 h

SMILES | morphology score [1] | SARS-CoV-2 infection rate [2]
C[C@H]1O[C@@H](Oc2c(-c3cc(O)c(O)c(O)c3)oc3cc(O)cc(O)c3c2=O)[C@@H](O)[C@@H](O)[C@@H]1O [myricitrin] (10 µM) | 0.147 | 103% (inactive)
Cc1cc(C)c(S(=O)(=O)n2cc(C)cc2C)c(C)c1 (10 µM) | 0.0664 | 102% (inactive)
Cn1c(COP(=O)(NCCBr)NCCBr)cnc1[N+](=O)[O-] (10 µM) | 0.0413 | 106% (inactive)
Cc1cccc(-c2n[nH]cc2-c2ccc(F)c(-c3cnn(CCO)c3)c2)n1 (10 µM) | 0.148 | 104% (inactive)
O=C(NCc1ccccc1)OCCO [buramate] (10 µM) | 0.237 | 84.5% (inactive)
Nc1c2ccccc2nc2ccccc12 [9-aminoacridine] (0.833333 µM) | 0.102 | 106% (inactive)
C[n+]1cc2c3c(ccc2c2ccc4cc5c(cc4c21)OCO5)OCO3 [sanguinarium-chloride] (10 µM) | -0.0249 | 94.5% (inactive)
CC1CCc2cc(F)cc3c(=O)c(C(=O)O)cn1c23 (stereo not given) [flumequine] (10 µM) | -0.154 | 116% (inactive)
Fc1ccc([C@@H]2CCNC[C@H]2COc2ccc3c(c2)OCO3)cc1 [paroxetine] (10 µM) | -0.0761 | 117% (inactive)
CCOc1cc2ncc(C#N)c(Nc3ccc(F)c(Cl)c3)c2cc1NC(=O)/C=C/CN(C)C [pelitinib] (10 µM) | -0.188 | 110% (inactive)
O=C1c2cccc(O)c2C(=O)c2c(O)cccc21 [dantron] (10 µM) | -0.0545 | 103% (inactive)
O=C(/C=C/c1ccccc1)NC(NC(=S)Nc1cccc2cccnc12)C(Cl)(Cl)Cl (stereo not given) [salubrinal] (10 µM) | -0.178 | 108% (inactive)
CN(C)CCC=C1c2ccccc2C=Cc2ccccc21 [cyclobenzaprine] (10 µM) | 0.228 | 78% (inactive)
Cn1c(=O)c(F)c(Nc2ccc(I)cc2F)c2c(=O)n(C[C@@H](O)CO)cnc21 (0.833333 µM) | -0.0443 | 109% (inactive)
CCOc1cncc(/C=C/CCNC)c1 (10 µM) | -0.0406 | 108% (inactive)
CC(=O)[C@]1(O)Cc2c(O)c3c(c(O)c2[C@@H](O[C@H]2C[C@H](N)[C@H](O)[C@H](C)O2)C1)C(=O)c1ccccc1C3=O [idarubicin] (0.833333 µM) | -0.15 | 106% (inactive)
Oc1ccc2ccccc2c1 [beta-naphthol] (10 µM) | -0.0489 | 111% (inactive)
N[C@@]1(C(=O)O)CC[C@H]2[C@H](C(=O)O)[C@H]21 [eglumetad] (10 µM) | -0.0541 | 114% (inactive)
Cc1ccc(Cl)cc1N(CC(=O)Nc1c(F)cccc1F)S(C)(=O)=O (10 µM) | 0.0341 | 113% (inactive)
C[C@H](Cc1ccc(OCC(=O)O)cc1)NC[C@H](O)c1cccc(Cl)c1 (10 µM) | -0.0663 | 107% (inactive)
CNC(=C[N+](=O)[O-])NCCSCc1ccc(CN(C)C)o1 [ranitidine] (10 µM) | -0.0967 | 111% (inactive)
CCCCCCCCCCCCCCCC(=O)OC[C@H](COP(=O)([O-])OCC[N+](C)(C)C)OC(=O)CCCCCCCCCCCCCCC [colfosceril-palmitate] (10 µM) | 0.152 | 103% (inactive)
Cc1ccc(C(C)C)c(O)c1 [thymol] (10 µM) | -0.0243 | 112% (inactive)
NC(=O)c1ncn([C@@H]2O[C@H](CO)[C@@H](O)[C@H]2O)c1N [acadesine] (10 µM) | 0.00261 | 98.5% (inactive)
CNCCC=C1c2ccccc2CCc2ccccc21 [nortriptyline] (0.833333 µM) | -0.1 | 110% (inactive)
CC(C)Cc1ccc(C(C)C(=O)O)cc1 (stereo not given) [ibuprofen] (10 µM) | 0.0447 | 108% (inactive)
CCCCNC(=O)NS(=O)(=O)c1ccc(C)cc1 [tolbutamide] (10 µM) | 0.121 | 96.5% (inactive)
CCN(CC)CCCCNc1ncc2cc(-c3c(Cl)cccc3Cl)c(NC(=O)NC(C)(C)C)nc2n1 (0.833333 µM) | 0.085 | 117% (inactive)
C/C(O)=C(\C#N)C(=O)Nc1cc(Br)ccc1Br (10 µM) | 0.00477 | 105% (inactive)
NS(=O)(=O)c1cc(C2(O)NC(=O)c3ccccc32)ccc1Cl (stereo not given) [chlorthalidone] (10 µM) | 0.13 | 78.5% (inactive)
